The list is not random: actives were taken first. Their share in the collection is about 27%.
CYP2C9 inhib: inhibitors of human CYP2C9; P11712; CYP2C9 Supersomes, luciferin-H conversion, luminescence; inhibition, % at 5 µM; 96,000 compounds, 20% hits; AID 777;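 active means blocking of liver enzyme CYP2C9 beyond about 50% at 5 µM, limit read from the data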
CYP2C19 act: cytochrome P450 2C19 (human) activation | P33261 | recombinant CYP2C19, luciferin-H EGE luminescence; active compounds read high; 0 = fully inhibited enzyme, 1 = untreated enzyme | activation factor at 5 µM | 96,000 tested, under 10 active;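 active means activation factor of at least 2 at 5 µM in the primary screen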;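 further: 0 = wells with 2.5 mM tranylcypromine and 1 = vehicle-only wells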
Cav32 inh: blocks human Cav3.2 T-type calcium channel | O95180 | Cav3.2-expressing cells, Fluo-4 calcium fluorescence FDSS; active compounds read low | B-score at 10 µM | 100,000 compounds, 4% hits;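 active means single-dose well whose peak fluorescence ratio is a statistical outlier from its plate by either plate-standardised score or position-corrected B-score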
CYP2C9 act: activators of human CYP2C9; recombinant CYP2C9, luciferin-H conversion, luminescence; active compounds read high; factor 1 = untreated enzyme, 0 = blocked; activation factor at 5 µM; 96,000 compounds, 1.4% hits;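 active means activation factor of 2 or more for CYP2C9 at a 5 µM dose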;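 further: 0 = sulfaphenazole-blocked wells and 1 = vehicle-only wells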
CYP2C19 inh: blocks human cytochrome P450 2C19. 96,000 compounds, 21% hits. CYP2C19 Supersomes, luciferin-H EGE luminescence, 30 min. inhibition, % at 5 µM;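 active means CYP2C19 inhibition above a set limit at 5 µM in the primary screen, cut at about 50% in these data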;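 further: plate controls were negative control wells for no effect and 2.5 mM tranylcypromine positive control for full effect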
PTK2B oligo ant: antagonists of human Pyk2 oligomerization; AID 1347419; Q14289; z-score (the deposit names both 25 µM and 10 µM); Q293 cells, Pyk2 FERM NanoBiT luminescence; active compounds read low; 99,000 compounds, 0.83% hits;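 active means Z-score of -3 or lower, scaled per plate to the spread of control and sample wells; inactive means z-score above -3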;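 further: negative z-score means lost luminescence so less FERM oligomerization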
Starred values were filed as active, the others as inactive; x = not tested or not shown.

SMILES	CYP2C9 inhib	CYP2C19 act	Cav32 inh	CYP2C9 act	CYP2C19 inh	PTK2B oligo ant
CC1CCc2c(C(=O)N3CCN(S(=O)(=O)c4cccs4)CC3)csc2C1 (configuration not stated)	77*	0.2	-2.4	0.2	78*	-1.1
COC(=O)CNC(=O)CN1C(=O)N(c2ccc(Cl)cc2)C(N(O)C(=O)Nc2ccc(Cl)cc2)C1(C)C (configuration not stated)	21	0.7	-2.3	0.8	33	0.36
Cc1ccc(-n2ncc3c(NCCCN4CCOCC4)ncnc32)c(C)c1	-2	1.1	-0.39	1	-11	x
COc1ccc(NC(=O)COC(=O)CCCc2c[nH]c3ccccc23)cc1	81*	0.2	-0.0014	0.2	84*	2
O=C1CC(NNc2nc3ccccc3s2)C(=O)N1c1ccccc1 (configuration not stated)	10	0.6	-0.19	0.9	36	-0.16
c1ccc(CCn2nnnc2CN2CCCc3ccccc32)cc1	67*	0	-2.1	0.3	96*	4.3
CCc1nnc(NC(=O)CCC(=O)N2CCN(CCOc3ccc(C)cc3)CC2)s1	29	0.8	0.95	0.7	17	1.6
Cc1ccc2nc(SCC(=O)c3cc(C)n(C)c3C)[nH]c2c1	57*	0.8	-0.16	0.4	20	-0.1
CCc1cc(C(=O)OC)c(NC(=O)C2CC(=O)NN2Cc2ccccc2)s1 (configuration not stated)	47	0.7	-1.2	0.5	28	-1.4
CN(C)C=Nc1c(Br)cc(Br)c2nonc12	-5	0.9	-4.2*	1	8	1.4
COC(=O)C(c1cc(OC)c(O)c(OC)c1)(N1CCNC(C)C1)C(F)(F)F (configuration not stated)	1	1.3	0.001	1	-28	0.65
C=CCn1c(C(C)NC(=O)COC)nc2ccccc21 (configuration not stated)	16	0.9	-0.19	0.8	10	x
Nc1nc(-c2cccnc2)nn1C(=O)c1ccco1	-9	1	x	1.1	1	x
CCCNC(=O)N1CCC(C(=O)c2ccc(Cl)cc2)CC1	11	0.9	0.025	0.9	7	0.81
COC(=O)c1c(C)[nH]c(C(=O)CN2CCOCC2)c1C	33	0.4	0.0053	0.7	62*	0.57
Cn1c(=O)c(N=O)c(N)n(Cc2ccccc2)c1=S	x	x	0.65	x	x	x
Cc1ccc(-n2[nH]c(C)c(/C=C3/C=Nc4ccccc43)c2=O)cc1C	x	x	-0.053	x	x	-0.28
COc1ccc(CNC(=O)CN2CCC(C(=O)c3ccc(OC)cc3)CC2)cc1	70*	0.4	0.021	0.3	63*	0.17
COc1ccc(OC)c(-c2cc(C(=O)NCc3ccco3)no2)c1	-191	0.9	-0.53	2.9*	9	-0.35
CS(=O)(=O)N(CC(=O)N1CCN(c2ccccc2)CC1)c1cc(C(F)(F)F)ccc1Cl	-112	0.7	-4.3*	2.1*	26	0.1
CC(NC(=O)Nn1cnnc1)(C(F)(F)F)C(F)(F)F	16	1.1	0.23	0.8	-8	0
COc1ccc(CNC(=O)CCCn2c(SCC#N)nc3cc4c(cc3c2=O)OCO4)cc1	80*	0.5	1.2	0.2	54*	-0.12
CC(C)(C)NC(=O)c1ccnc(C(C)(C)C)c1	-3	0.5	0.29	1	52*	0.76
CC(C)(C)c1[nH]nc2c1C(C1C=CCCC1)C(C#N)=C(N)O2 (configuration not stated)	48	0.6	-1.1	0.5	36	-2.8
CCN(Cc1ccccc1)S(=O)(=O)c1ccc(S(=O)(=O)N(Cc2ccccn2)Cc2ccco2)cc1	46	0.7	0.17	0.5	31	0.93
SMILES	CYP2C9 inhib	CYP2C19 act	Cav32 inh	CYP2C9 act	CYP2C19 inh	PTK2B oligo ant
O=C(Cn1nnc(-c2ccncc2)n1)N(C1CCCCC1)C1CCCCC1	87*	0.1	-0.11	0.1	87*	-0.72
Cc1ccc(-n2c(-c3ccncc3)nnc2-c2cccs2)cc1	x	x	-0.45	x	x	0.49
CCc1cc2c(SCC(=O)C(C#N)=C3N(C)c4ccccc4N3C)ncnc2s1	62*	0.6	x	0.4	40	0.35
Cc1cc(C(=O)CSc2nc3ccc(Cl)cc3[nH]2)c(C)n1CC1CCCO1 (configuration not stated)	92*	0	-2.9	0.1	96*	-0.01
Cc1ccc(Nc2ncnc3sc(C)c(C)c23)cc1	x	x	-2	x	x	0.74
O=C(COC(=O)c1cc(S(=O)(=O)N2CCOCC2)ccc1O)NCCc1ccccc1	83*	0.5	-0.0022	0.2	49	1.2
CCc1nnc(NC(=O)CSc2ncc(-c3ccccc3)n2CC)s1	72*	0.2	-1	0.3	76*	-0.14
O=c1oc2ccccc2cc1NCc1ccccc1O	22	0.4	-5.2*	0.8	59*	x
O=C(COC(=O)Cc1ccc(Cl)cc1Cl)Nc1ccccc1OC(F)F	x	x	x	x	x	1.4
CC(=O)c1cc2c(cc1NC(=O)CN1CCN(c3cccc(C(F)(F)F)c3)CC1)OCO2	x	x	-1.7	x	x	-0.9
O=C(CN(C(=O)C1CSC(=O)C1)c1ccccc1F)NCc1ccc2c(c1)OCO2 (configuration not stated)	44	0.1	-3.8*	0.6	87*	0.58
COC(=O)c1ccccc1NC(=O)C1CC(=O)N(c2ccc(C)cc2)C1 (configuration not stated)	57*	0.7	0.0034	0.4	29	0.81
Cc1c(Cl)cccc1N1C(=O)CC(N(O)c2ccccc2)C1=O (configuration not stated)	-156	0.1	-3.8	2.6*	94*	-0.46
CC1CCN=C(N)S1 (configuration not stated)	x	x	0.31	x	x	x
O=C1CC(N2CCN(Cc3ccc4c(c3)OCO4)CC2)C(=O)N1c1ccccc1 (configuration not stated)	8	0.9	1.9	0.9	10	0.17
COc1ccnc(NCc2ccc(Cl)cc2)c1C#N	30	0	-0.055	0.7	100*	-3.6*
COC(=O)c1[nH]c2ccc(Cl)cc2c1NC(=O)CN1CCC(C(N)=O)CC1	9	0.9	-0.19	0.9	12	x
O=C(O)COc1ccc(Br)cc1/C=N/O	-22	1.2	0.54	1.2	-24	0.15
O=C(CSc1nnc2sc3ccccc3n12)NCc1ccc2c(c1)OCO2	x	x	-0.59	x	x	x
CCN1CCN(c2nc3c(C)cccn3c(=O)c2/C=C(\C#N)S(=O)(=O)c2ccc(C)cc2)CC1	89*	0.7	-0.78	0.1	33	-1.6
CCOC(=O)C1=C(C(C)=O)C(c2cccnc2)C(C#N)=C(N)O1 (configuration not stated)	4	0.9	0.4	1	8	0.75
CC(C)OC(=O)CSc1nnc(-c2ccccn2)n1-c1ccccc1	6	0.9	-0.29	0.9	12	-0.86
O=C(CN1CCN(Cc2ccccc2Cl)C1=O)N1CCCCCC1	-47	0.4	0.062	1.5	59*	0.13

Screening data as filed in PubChem BioAssay.
